# Experimental data reported in PubChem BioAssay AID1345085 (National Center for Advancing Translational Sciences (NCATS), 2018).
# Records with an inconclusive call do not appear. Calls of active or inactive are those of the source. The call rests on the fitted dose curve; in most records, active means well fitted cell-killing curve with a large enough effect; inconclusive means small, poorly fitted or top-dose-only effect, or effect the other way; inactive means no such curve, though single readings can be large or run the other way.
# Test system: CASKI
# Assay: Confirmatory qHTS for gynecologic anti-cancer compounds from libraries of approved drugs and bioactive compounds; further: nearly all actives have a fitted effect of over 55% in size
# Conditions: gynecologic cancer cell panel viability, ATPlite luminescence, 48 h; series mostly up to 57.6 µM
# Outline: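 Cells (1,000/well) plated 16 h, then exposed 48 h at 37 °C to 11 concentrations (1:3) from 57.5 uM to 0.977 nM. Viability by ATPlite luminescence after 15 min; IC50 derived, with HEK 293T used for selectivity index.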
# Potency means the concentration at half of the fitted maximal effect.
row,SMILES,Potency
1,CCCCN(CCCC)C(=O)CN1C[C@H](c2ccc3c(c2)OCO3)[C@@H](C(=O)O)[C@@H]1c1ccc(OC)cc1,inactive
2,CCN1CCN(Cc2ccc(-c3cc4c(NC(C)c5ccccc5)ncnc4[nH]3)cc2)CC1 (stereo not drawn),19.3 µM (active)
3,COc1cc(-c2nn(C3CCC(N4CCN(C(C)=O)CC4)CC3)c3ncnc(N)c23)ccc1NC(=O)c1cc2ccccc2n1C (stereo not drawn),inactive
4,O=C(c1ccc(F)c(F)c1Nc1ccc(I)cc1F)N1CC(O)([C@@H]2CCCCN2)C1,17.2 µM (active)
5,Nc1nccc(Oc2ccc(NC(=O)c3c[nH]cc(-c4ccc(F)cc4)c3=O)cc2F)c1Cl,12.2 µM (active)
6,Cn1c(=O)c(F)c(Nc2ccc(I)cc2F)c2c(=O)n(CC(O)CO)cnc21 (stereo not drawn),24.3 µM (active)
7,CC(=O)NCC(=O)N1C2CCC1c1cc(Nc3ncc(C(F)(F)F)c(NC4CCC4)n3)ccc12 (stereo not drawn),9.68 µM (active)
8,CC[C@@]1(O)C(=O)OCc2c1cc1n(c2=O)Cc2cc3c(CN(C)C)c(O)ccc3nc2-1,1.09 µM (active)
9,CCC1C(=O)N(C)c2cnc(Nc3ccc(C(=O)NC4CCC(N5CCN(CC6CC6)CC5)CC4)cc3OC)nc2N1C(C)C (stereo not drawn),6.11 µM (active)
10,S=c1nc[nH]c2nc[nH]c12,4.85 µM (active)
11,Cc1ccc(C(=O)Nc2ccc(Oc3cc4cnn(C)c4cc3-c3cn[nH]c3)c(F)c2)c(=O)n1-c1ccc(F)cc1,inactive
12,CCc1nc(C(N)=O)c(Nc2ccc(N3CCC(N4CCN(C)CC4)CC3)c(OC)c2)nc1NC1CCOCC1,11.9 µM (active)
13,c1cc(N[C@@H]2CCNC2)nc(-c2cnc3ccc(-c4cn[nH]c4)cn23)c1,27.3 µM (active)
14,COc1ccc(-c2cc3nccn3c(Nc3ncccc3C(N)=O)n2)cc1OC,inactive
15,COc1cc(F)c(F)c(Nc2ccc(I)cc2F)c1NS(=O)(=O)C1(CC(O)CO)CC1 (stereo not drawn),inactive
16,CCCC(=O)O[C@]1(C(=O)CCl)[C@@H](C)C[C@H]2[C@@H]3CCC4=CC(=O)C=C[C@]4(C)[C@@]3(F)C(=O)C[C@@]21C,30.6 µM (active)
17,O=C1c2c(O)ccc(O)c2C(=O)c2c(NCCNCCO)ccc(NCCNCCO)c21,7.69 µM (active)

row,SMILES,Potency
1,O=c1[nH]c(=O)n([C@H]2C[C@H](O)[C@@H](CO)O2)cc1Br,inactive
2,C=CC(=O)Nc1cccc(Oc2nc(Nc3ccc(N4CCN(C)CC4)cc3)ncc2Cl)c1,10.9 µM (active)
3,O=C(CCCCCCNC(=O)c1cnc(N(c2ccccc2)c2ccccc2)nc1)NO,21.7 µM (active)
4,CC(Oc1ccc2[nH]nc(/C=C/c3cnn(CCO)c3)c2c1)c1c(Cl)cncc1Cl (stereo not drawn),5.44 µM (active)
5,COCCOc1ccc2c(c1)ncn2-c1ccc2cccc(N3CCC(N)CC3)c2n1,27.3 µM (active)
6,CC(C)C[C@H](NC(=O)[C@@H](NC(=O)c1cccc(-c2ccccc2)n1)[C@@H](C)O)B(O)O,0.0611 µM (active)
7,Cn1cnc([N+](=O)[O-])c1Sc1ncnc2nc[nH]c12,6.85 µM (active)
8,CCCCc1oc2ccccc2c1C(=O)c1cc(I)c(OCCN(CC)CC)c(I)c1,79.4 µM (active)
9,CN1C(=O)C(Cc2c[nH]c3ccccc23)NC1=S (stereo not drawn),inactive
10,CCN(CC)CCNC(=O)c1c(C)[nH]c(/C=C2\C(=O)Nc3ccc(F)cc32)c1C,56.2 µM (active)
11,CC(C)CC(=O)Nc1n[nH]c2c1CN(C(=O)C1CCN(C)CC1)C2(C)C,3.43 µM (active)
12,CN1CCN(Cc2ccc(NC(=O)Nc3ccc(Oc4cc(NC(=O)C5CC5)ncn4)cc3)cc2C(F)(F)F)CC1,0.611 µM (active)
13,CCC1C(=O)N(C)c2cnc(Nc3ccc(C(=O)NC4CCN(C)CC4)cc3OC)nc2N1C1CCCC1 (stereo not drawn),6.85 µM (active)
14,CC(=O)c1cnc2ccc(-c3cc(Cl)c(O)c(Cl)c3)nc2c1NC1CCC(CN(C)C)CC1 (stereo not drawn),0.559 µM (active)
15,Oc1cn2c(n1)Nc1ccc(Cl)c(Cl)c1C2,inactive
16,CC(=O)OC12COC1CC(O)C1(C)C(=O)C(O)C3=C(C)C(OC(=O)C(O)C(NC(=O)OC(C)(C)C)c4ccccc4)CC(O)(C(OC(=O)c4ccccc4)C21)C3(C)C (stereo not drawn),inactive
